The values below come from PubChem BioAssay.

Calls of active or inactive are those of the source. Unless noted, no rule for the calls is given here.

The subject of test [1] is Wnt5a (protein binding on small-molecule microarray). Nature of the test: small molecules binding Wnt5a protein – biophysical, small-molecule microarray, 635/667 nm fluorescence, primary screen (AID 1142).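 Also: fluorescence read at 667 nm with signal to noise per printed feature.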 The following applies: 635 nm fluorescence, higher = more signal.
The nature of test [2]: ATP-based viability of Huh7 replicon cells – cell-based, CellTiter-Glo luminescence, basal, 48 h, cytotoxicity control for HCV replication inhibitor project, primary screen (AID 1143).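 Also: Huh7 hepatoma cells carrying a hepatitis C replication reporter with no stimulus; test concentration not given here.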 As to conditions: higher = more signal, called active from +8 up or from −8 down. Background: A replicon is a self-replicating genome or part of one, used to study replication in cells.
A short description of test [3]: Pseudomonas biofilm growth suppression – PAO1 strain, BacTiter-Glo luminescence, LB-PBS, primary screen (AID 1144). The following applies: P. aeruginosa PAO1 biofilm, 12 h, higher = more signal.
Test [4] is described as follows: basal CRE-LacZ reporter activity in PC12 – cell-based, unstimulated, primary screen (AID 1145). As to conditions: no forskolin, luminescence, 4.5 h, higher = more signal, called active from +8 up or from −8 down.
Test [5] is described as follows: forskolin-driven CRE-LacZ activity in PC12 – cell-based, CRE-LacZ reporter, forskolin-stimulated, primary screen (AID 1146).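 Also: PC12 cells with 6xCRE LacZ reporter stimulated by forskolin 10 µM; beta-galactosidase reporter signal reflecting CREB driven transcription.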 As to conditions: luminescence, 4.5 h, higher = more signal, called active from +8 up or from −8 down.
Test [6] concerns the target Streptavidin (Streptomyces avidinii) (UniProt P22629). The test is described as follows: compounds binding control protein streptavidin – biophysical, small-molecule microarray, 635/667 nm fluorescence, artefact control for SMM compound annotation, primary screen (AID 1147).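 Also: signal reflects streptavidin binding to arrayed compounds as a control protein.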 As to conditions: higher = more signal.
Test [7] can be described thus: probe aInhba binding on compound microarray – biochemical, small-molecule microarray, 635/667 nm fluorescence, primary screen (AID 1148).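 Also: score merges 667nm spot fluorescence with signal-to-noise for antibody binding to printed compounds.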 As to conditions: higher = more signal.
The target in test [8] is Torsin-1A (Homo sapiens) (UniProt O14656). The test is described as follows: TOR1A wild-type binding on microarray – cell lysate, small-molecule microarray, lysate, 635/667 nm, primary screen (AID 1149). The following applies: COS7 hTOR1A-WT lysate, 635 nm fluorescence, higher = more signal.
Test [9] has the same target. The test is described as follows: torsin A mutant lysate binding on microarrays – cell lysate, small-molecule microarray, COS7 lysate, 635/667 nm fluorescence, primary screen (AID 1150).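 Also: score pools 667 nm emission and signal to noise measuring lysate protein binding.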 As to conditions: COS7 hTOR1A mutant lysate, 635 nm fluorescence, higher = more signal.
Test [10] deals with Sonic hedgehog protein (Shh). The test is described as follows: Sonic hedgehog microarray binding compounds – biochemical, small-molecule microarray, 635/667 nm fluorescence, primary screen (AID 1151).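 Also: Shh protein binding to compounds spotted on small-molecule microarray slides; score combines spot fluorescence intensity with signal-to-noise across triplicate slides.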 The following applies: 635 nm fluorescence, higher = more signal.

Chain of Torsin-1A (Homo sapiens) (O14656 whole entry, looked up): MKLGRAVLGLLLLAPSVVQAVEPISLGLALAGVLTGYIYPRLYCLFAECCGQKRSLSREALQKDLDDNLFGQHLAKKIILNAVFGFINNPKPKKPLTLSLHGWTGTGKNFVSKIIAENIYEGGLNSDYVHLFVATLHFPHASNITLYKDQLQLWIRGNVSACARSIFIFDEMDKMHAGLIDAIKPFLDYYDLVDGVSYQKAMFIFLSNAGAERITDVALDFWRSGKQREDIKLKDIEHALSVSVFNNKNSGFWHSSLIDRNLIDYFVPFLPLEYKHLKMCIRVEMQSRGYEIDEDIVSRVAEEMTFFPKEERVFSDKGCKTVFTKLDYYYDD
Chain of Streptavidin (Streptomyces avidinii) (P22629 whole entry, looked up): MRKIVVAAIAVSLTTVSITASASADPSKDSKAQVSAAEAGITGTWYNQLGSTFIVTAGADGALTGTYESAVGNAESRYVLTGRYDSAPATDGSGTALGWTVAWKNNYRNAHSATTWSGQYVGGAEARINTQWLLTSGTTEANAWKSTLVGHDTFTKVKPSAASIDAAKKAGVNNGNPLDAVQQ

As to `COC(=O)c1nc2oc1CC[C@@H](CO)NC(=O)N(C)Cc1cnnn1C[C@H](Cc1ccccc1)NC2=O`, the composite z-score in test [1] is -0.202; in test [6] it was -0.65; in test [7], -0.268; with Torsin-1A (Homo sapiens) [8], -0.182; in the test with Torsin-1A (Homo sapiens) [9], -0.533; in test [10], 0.272. The z-score in test [2] is -0.0922 (inactive); in test [3] it was -1.19 (inactive); in test [4], 0.484 (inactive); in [5], -0.826 (inactive).
As for `COC(=O)c1cn(C[C@@H](Cc2ccccc2)NC(=O)N[C@H](CO)CCc2oc(C(C)=O)c(C(=O)OC)c2C(=O)OC)nn1`, the composite z-score in [1] came out at 0.173; in test [6], 0.304; in [7], 0.108; in the test with Torsin-1A (Homo sapiens) [8], 0.658; with Torsin-1A (Homo sapiens) [9], 0.268; in [10], 1.93. Moreover, the z-score in [2] was -0.102 (inactive); in test [3], 0.201 (inactive); in [4], 1.5 (inactive); in [5] it was -0.981 (inactive).
Turning to `O=C1O[C@H](c2ccccc2)[C@H](c2ccccc2)N2[C@H]1[C@@H](C(=O)N1CCN(c3ncccn3)CC1)[C@]1(C(=O)Nc3ccc(C#CC4(O)CCCCCC4)cc31)[C@H]2c1ccc(OCCO)cc1`, the composite z-score in test [1] worked out at 1.4; in test [6] it was 2.76; in [7] it was 1.05; with Torsin-1A (Homo sapiens) [8], 0.801; with Torsin-1A (Homo sapiens) [9], 1.74; in [10] it was 2.02. The z-score in [2] was -0.69 (inactive); in [3] it was -1.09 (inactive); in test [4], -0.698 (inactive); in test [5], -0.509 (inactive).
For `COCCOC(=O)N1C(=O)[C@@]2(c3cc(C#CCCO)ccc31)[C@H](c1ccccc1OCCO)N1[C@H](c3ccccc3)[C@H](c3ccccc3)OC(=O)[C@H]1[C@@H]2C(=O)Nc1nc2ccccc2s1`, the composite z-score in [1] is 0.138; in [6] it was 0.284; in [7] it was 0.107; with Torsin-1A (Homo sapiens) [8], 0.691; in the test with Torsin-1A (Homo sapiens) [9], 0.568; in test [10], 1.66. Also, the z-score was -0.99 (inactive) in test [2], 0.564 (inactive) in [3], -0.467 (inactive) in test [4] and 0.428 (inactive) in [5].
Regarding `C=C(COC)/C(=C/C[C@H](OC(=O)c1ccncc1)c1ccccc1OCCO)c1cnc2ccccc2c1`, the composite z-score came to 0.488 in test [1]; 0.294 in test [6]; 0.156 in test [7]; 1.57 with Torsin-1A (Homo sapiens) [8]; 1.42 with Torsin-1A (Homo sapiens) [9]; 2.22 in test [10]. The z-score in test [2] was -0.854 (inactive); in test [3] it was -1.13 (inactive); in [4], 3.24 (inactive); in test [5] it was 1.42 (inactive).
Consider `COCCOC(=O)N1C(=O)[C@@]2(c3cc(C#CC4=CCCCC4)ccc31)[C@H](C(N)=O)[C@H]1C(=O)O[C@H](c3ccccc3)[C@H](c3ccccc3)N1[C@@H]2c1ccccc1OCCO`, for which the composite z-score amounted to 0.183 in test [1]; 0.483 in test [6]; 0.147 in test [7]; 0.38 with Torsin-1A (Homo sapiens) [8]; 1.41 with Torsin-1A (Homo sapiens) [9]; 1.08 in [10]. In addition, the z-score is -6.52 (inactive) in test [2], -0.413 (inactive) in [3], -0.333 (inactive) in test [4] and -0.855 (inactive) in [5].
On to `O=C(CS)NCCCCCCNC(=O)[C@H]1C[C@H]2C(=O)N[C@@H](Cc3ccccc3)C(=O)N2[C@H]1c1ccc(O)cc1`, for which the composite z-score in test [1] was 0.491; in test [6], -0.513; in test [7], -0.162; with Torsin-1A (Homo sapiens) [8] it was 1.08; in the test with Torsin-1A (Homo sapiens) [9], 0.768; in test [10], 1.62. Also, the z-score is 0.167 (inactive) in test [2], -0.31 (inactive) in [3], 0.822 (inactive) in test [4] and 0.368 (inactive) in test [5].
For the molecule `O=C1O[C@H](c2ccccc2)[C@H](c2ccccc2)N2[C@H]1[C@@H](C(=O)Nc1nc3ccccc3s1)[C@]1(C(=O)Nc3ccc(C#CCCO)cc31)[C@H]2c1ccc(O)cc1`, the composite z-score was -0.11 in test [1]; 1.09 in test [6]; -0.176 in test [7]; 0.232 with Torsin-1A (Homo sapiens) [8]; 0.7 with Torsin-1A (Homo sapiens) [9]; 1.36 in test [10]. In addition, the z-score in test [2] was 0.358 (inactive); in [3], -0.911 (inactive); in test [4], -0.141 (inactive); in test [5], -0.782 (inactive).
As for `C=CCOC(=O)[C@H]1[C@@H]2C(=O)O[C@@H](c3ccccc3)[C@@H](c3ccccc3)N2[C@@H](c2ccc(OCCOC(=O)[C@@H]3C[C@@H]4C(=O)N[C@@H](CCCCN(C)C)C(=O)N4[C@@H]3c3ccc(O)cc3)cc2)[C@]12C(=O)Nc1ccccc12`, the composite z-score in test [1] was 0.261; in test [6] it was -0.245; in test [7], -0.0468; in the test with Torsin-1A (Homo sapiens) [8] it was 0.756; with Torsin-1A (Homo sapiens) [9], 0.73; in [10] it was 1.96. Also, the z-score in test [2] was -0.0273 (inactive); in test [3] it was 0.283 (inactive); in [4] it was 0.411 (inactive); in [5], 0.739 (inactive).
In the case of `CC(C)[Si](C#CCCCC#N)(O[C@H](c1ccccc1)c1cn([C@H](CO)Cc2ccccc2)nn1)C(C)C`, the composite z-score in test [1] is -0.187; in test [6], 1.18; in test [7] it was -0.108; with Torsin-1A (Homo sapiens) [8] it was 0.531; in the test with Torsin-1A (Homo sapiens) [9] it was 0.477; in [10] it was 0.774. In addition, the z-score in test [2] is -0.248 (inactive); in test [3] it was -0.747 (inactive); in test [4] it was -0.463 (inactive); in [5], 1.01 (inactive).
Take `COc1ccc(CCNC(=O)[C@@]2(Sc3ccc(C)cc3)CC(=O)N(C3Cc4ccccc4C3)[C@@H]2c2ccc(CO)cc2)cc1`: the composite z-score in [1] turned out to be 1.56; in test [6], 1.03; in [7] it was 0.507; in the test with Torsin-1A (Homo sapiens) [8] it was 0.285; with Torsin-1A (Homo sapiens) [9] it was 0.811; in test [10] it was 2.07. Further, the z-score in test [2] was -5.12 (inactive); in test [3], -0.926 (inactive); in test [4], -0.698 (inactive); in test [5], -0.0678 (inactive).
As for `COc1ccc([Si](C)(C)[C@@H]2[C@@H](CC(=O)N(CCO)Cc3ccccc3)O[C@]3(C(=O)N(Cc4cccc(N5C(=O)c6cccc7cccc5c67)c4)c4ccccc43)[C@H]2C)cc1`, the composite z-score in [1] was -0.164; in test [6], -0.24; in test [7] it was -0.0762; with Torsin-1A (Homo sapiens) [8], -0.0207; with Torsin-1A (Homo sapiens) [9], 0.502; in test [10] it was 0.982. The z-score in test [2] was -5.84 (inactive); in [3], -1.02 (inactive); in test [4], -0.999 (inactive); in test [5], -0.823 (inactive).
For `C=CCOC(=O)[C@H]1[C@@H]2C(=O)O[C@@H](c3ccccc3)[C@@H](c3ccccc3)N2[C@@H](c2ccc(OCCOC(=O)[C@H]3C[C@H]4C(=O)N[C@@H](CCCCNC(C)=O)C(=O)N4[C@H]3c3ccc(O)cc3)cc2)[C@]12C(=O)Nc1ccccc12`, the composite z-score in test [1] was 0.228; in test [6], -0.292; in test [7] it was -0.146; with Torsin-1A (Homo sapiens) [8], 0.757; in the test with Torsin-1A (Homo sapiens) [9], 0.835; in [10], 1.75. Further, the z-score was -1.59 (inactive) in test [2], -1.57 (inactive) in test [3], 0.147 (inactive) in test [4] and -0.542 (inactive) in [5].
